PubChem BioAssay (NCATS)
Inconclusive results are not listed. The source made the active and inactive calls. Unless noted, calls follow the shape of the dose curve; as a rule, active = well fitted curve in the direction sought with a large enough effect; inconclusive = small, poorly fitted or top-dose-only effect, or another doubt; inactive = no such curve, though single readings can be large; an effect the other way counts as inactive or inconclusive.

What was measured:
[1] = Cell Viability - BJ (AID 421; calls by dose curve;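 also: potency is read from the fitted curve at half-maximal effect; cells exposed to compound for 40 hours at 37 °C before readout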); conditions: BJ fibroblast viability, qHTS
In short: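 Normal human BJ foreskin fibroblasts, 1500/well in complete medium, treated 40 hr at 37 °C. Cellular ATP by CellTiter-Glo luminescence; normalized to DMSO and 100 uM tamoxifen, AC50 from Hill fit.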

[2] = Cell Viability - Jurkat (AID 426;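 active = dose-dependent loss of cell ATP signal giving a full or clear fitted curve, ranked by lower potency value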; also: potency is read from the fitted curve at half-maximal effect); conditions: qHTS
In short: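 Cells of the human T-cell leukemia line Jurkat (E6-1) are seeded at 5000 per well, treated with compound across a concentration range for 40 hours at 37 °C, then lysed with CellTiter-Glo; luminescence reports ATP.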

[3] = Cell Viability - Hek293 (AID 427;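 active = compounds whose dose-response curve shows a full or clear partial loss of cell viability, called from curve shape rather than a numeric limit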;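 also: potency is read from the fitted curve at half-maximal effect; cells exposed to compound for 40 hours at 37 °C before reading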); conditions: qHTS
In short: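 HEK293 cells in complete medium were exposed to compound for 40 hr at 37 °C, then cellular ATP was read by CellTiter-Glo luminescence. Data were normalized to DMSO (basal) and 100 uM tamoxifen (100% inhibition), and AC50 came from Hill fits.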

[4] = Cell Viability - HepG2 (AID 433; calls by dose curve;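 also: potency is read from the fitted curve at half-maximal effect; potency for ATP loss meaning cytotoxicity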); conditions: qHTS
In short: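 HepG2 hepatocellular carcinoma cells (1500/well) were treated with compounds for 40 h at 37 °C in complete medium; intracellular ATP was read by CellTiter-Glo luminescence. Data were normalized to DMSO and 100 uM tamoxifen, and AC50 came from Hill fits.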

[5] = Cell Viability - MRC5 (AID 434; calls by dose curve;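 also: potency is read from the fitted curve at half-maximal effect; potency reflects cytotoxicity seen as loss of intracellular ATP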); conditions: MRC5 lung fibroblast viability, qHTS
In short: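 AC50 values come from Hill-equation fits of intracellular ATP loss, measured by CellTiter-Glo luminescence. Normal lung fibroblasts (MRC5) had 40 hr compound treatment at 37 C, normalized between DMSO and 100 uM tamoxifen.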

[6] = target: Mitogen-activated protein kinase 10 (Mus musculus) (UniProt Q61831); assay: JNK3 AlphaScreen Assay (AID 530; active = well fitted curve in either direction with a large enough effect, not every such curve was filed as active;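 also: kinase came from lysate of stimulated human HepG2 cells; signal reports phosphorylation of biotinylated GST-cJun 1-79 at Ser73 with 10 µM ATP; % is scaled to controls: 0 for no effect and ±100 for the full control effect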); conditions: JNK3 lysate, c-Jun phosphorylation; series mostly up to 57.1 µM
In short: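 qHTS titrations with 15 min compound pre-incubation before adding ATP (10 uM final). Read-out: AlphaScreen of Ser73-phosphorylated biotin-GST-cJun using HepG2 lysate JNK3 activated by IL-1β and TNFα.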

[7] = Cell Viability - N2a (AID 540); conditions: N2a mouse neuroblastoma cell viability; activity change, negative = cytotoxicity: at 92.2 µM (top of the series);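 also: plate controls were DMSO alone for no effect and tamoxifen control for full effect; nearly all actives have a fitted effect of over 45% in size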
In short: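 Cytotoxicity was scored as loss of cellular ATP in N2a cells, a mouse neuroblastoma line. Compounds are applied in a qHTS concentration series for 40 hr at 37 °C.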

[8] = Cell Viability - NIH 3T3 (AID 541); conditions: NIH 3T3 cell viability, qHTS; activity change, negative = cytotoxicity: at 92.2 µM (top of the series);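 also: plate controls were DMSO alone for no effect and tamoxifen positive control for full effect; nearly all actives have a fitted effect of over 25% in size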
In short: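 Cells seeded at 1000/well, rested 5 hr at 37 °C, then dosed and incubated 40 hr at 37 °C. CellTiter-Glo added, 20 min room temperature, luminescence read. AC50 by Hill fit.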

[9] = Cell Viability - HUV-EC-C (AID 542); conditions: HUV-EC-C endothelial cell viability, qHTS; series mostly up to 92.2 µM; also: % is scaled to controls: 0 for no effect and ±100 for the full control effect; nearly all actives have a fitted effect of over 35% in size
In short: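 Cells were seeded at 1000 per well and incubated 5 hr at 37 °C before compound addition. After 40 hr at 37 °C, CellTiter-Glo reagent was added for 20 min and luminescence read. AC50 values came from Hill-equation modelling.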

[10] = Cell Viability - H-4-II-E (AID 543); conditions: H-4-II-E rat hepatoma viability; series mostly up to 92.2 µM; also: % is scaled to controls: 0 for no effect and ±100 for the full control effect; nearly all actives have a fitted effect of over 35% in size
In short: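 Cells seeded at 1500 per well and rested 5 hr; compounds added; 40 hr incubation at 37 °C; CellTiter-Glo added, 20 min at room temperature; luminescence read. Hill-equation fits gave AC50.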

[11] = Cell Viability - SH-SY5Y (AID 544); conditions: SH-SY5Y neuroblastoma cell viability; viability change, negative = cytotoxic: at 92.2 µM (top of the series); also: nearly all actives have a fitted effect of over 55% in size
In short: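 Cells were plated at 1500 per well and allowed 5 hr at 37 °C. Compounds were added across a concentration range and incubated 40 hr at 37 °C. CellTiter-Glo was added for 20 min at room temperature before luminescence reading.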

[12] = Cell Viability - Renal Proximal Tubule (AID 545); conditions: renal proximal tubule cells viability, primary cells of rat origin; series mostly up to 91.7 µM; also: nearly all actives have a fitted effect of over 40% in size
In short: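 Primary rat renal proximal tubule cells (1000/well) were treated with compounds for 40 hr at 37 °C in complete medium. Intracellular ATP was measured by CellTiter-Glo luminescence, and AC50 values came from Hill-equation fits of concentration-response data.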

[13] = Cell Viability - Mesenchymal (AID 546); conditions: mesenchymal cells viability, qHTS; series mostly up to 91.7 µM;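 also: cells exposed to compound for 40 hours before reading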
In short: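 CellTiter-Glo luminescence (intracellular ATP, 20 min room temperature) after 40 hr compound exposure at 37 °C of 1000 glomerulus-derived human kidney mesenchymal cells/well; AC50 values obtained by fitting qHTS concentration-response data to the Hill equation.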

[14] = Cellular Toxicity (caspase-3) HepG2 (AID 654); conditions: HepG2 caspase-3 activation, luminescence; series mostly up to 92.2 µM;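 also: cells exposed to compound for 16 hours before reading; 0% = DMSO alone and 100% = caspase signal from 100 µM tamoxifen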
In short: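 Caspase 3/7 activation in HepG2 is measured as rising luminescence after a 16 hr treatment at 37 °C. Values are scaled between DMSO basal and 100 uM tamoxifen, and AC50 is fitted with the Hill equation.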

[15] = Cellular Toxicity (caspase-3) Jurkat (AID 655); conditions: Jurkat caspase-3 activation, luminescence; caspase-3 activation: at 92.2 µM (top of the series), DMSO = 0%, tamoxifen = 100%;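 also: cells exposed to compound for 16 h at 37 °C before reading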
In short: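 Jurkat cells (5000/well) in complete medium were treated with compounds for 16 hr at 37 °C, then Caspase-Glo 3/7 luminescence was read after 20 min at room temperature. Data normalized to DMSO (basal) and 100 uM tamoxifen (100%); AC50 from Hill fit.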

[16] = Cellular Toxicity (caspase-3) HUV-EC-C (AID 656); conditions: HUV-EC-C cells, caspase-3 activation (apoptosis), vehicle = 0, 100 µM tamoxifen = 100%; series mostly up to 92.2 µM
In short: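 HUV-EC-C endothelial cells, 1000/well, were pre-incubated 5 hr at 37°C, then exposed to compounds for 16 hr at 37°C. Caspase-Glo 3/7 luminescence was read after 20 min at room temperature. AC50 came from Hill fits, normalized to DMSO and 100 uM tamoxifen.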

[17] = Cellular Toxicity (caspase-3) SHSY5Y (AID 657); conditions: SH-SY5Y caspase-3 activation, DMSO zero, 10 µM staurosporine = 100%; series mostly up to 91.7 µM
In short: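 SH-SY5Y human neuroblastoma cells (1500/well) were treated with compounds for 16 h at 37 °C, then Caspase-Glo 3/7 luminescence was read after 1 h at room temperature. Data normalized to DMSO and 10 uM staurosporine; AC50 from Hill fits.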

[18] = Cellular Toxicity (caspase-3) BJ (AID 658); conditions: BJ fibroblasts, luminescence, normalized: DMSO 0%, staurosporine 100%; series mostly up to 91.7 µM
In short: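 Caspase-Glo 3/7 luminescence, read 1 hr after reagent at room temperature, in normal BJ fibroblasts exposed 16 hours at 37 °C. AC50 values from Hill-equation concentration-response, scaled between DMSO basal and 10 uM staurosporine as 100%.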

[19] = Cellular Toxicity (caspase-3) MRC-5 (AID 659); conditions: MRC-5 cells, luminescence, normalized: DMSO 0%, 10 µM staurosporine 100%; series mostly up to 91.7 µM
In short: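 Luminescent Caspase-Glo 3/7 read-out (1 h, room temperature) after a 16 h, 37 °C compound exposure of MRC-5 lung fibroblasts at 1500 cells/well. Concentration-response AC50 from Hill equation; 0% DMSO, 100% 10 uM staurosporine.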

[20] = Cell Viability - SK-N-SH (AID 435; calls by dose curve;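 also: potency is read from the fitted curve at half-maximal effect; compound exposure lasted 40 h at 37 °C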); conditions: SK-N-SH neuroblastoma cell viability qHTS
In short: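 SK-N-SH human neuroblastoma cells (1500/well) were exposed to compounds in complete medium for 40 h at 37 °C, and intracellular ATP was then measured by CellTiter-Glo luminescence. AC50 was taken from Hill fits, normalized to DMSO and 100 uM tamoxifen.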

O=C1OC(=O)c2cc([N+](=O)[O-])ccc21
inactive: Potency [1] > 92 µM | Potency [2] > 92 µM | Potency [3] > 92 µM | Potency [4] > 92 µM | Potency [5] > 92 µM | outcome [6] | activity change, negative = cytotoxicity [7] -2.26% | Potency [8] | Potency [9] | Potency [10] | Potency [11] | Potency [12] | Potency [13] | Potency [14] | caspase-3 activation [15] -2.27% | outcome [16] | outcome [17] | outcome [18] | outcome [19]

O=Cc1c(Cl)cccc1Cl
inactive: Potency [1] > 92 µM | Potency [2] > 92 µM | Potency [3] > 92 µM | Potency [4] > 92 µM | Potency [5] > 92 µM | Potency [20] > 92 µM | outcome [6] | activity change, negative = cytotoxicity [7] -16.5% | Potency [9] | Potency [10] | Potency [11] | Potency [12] | Potency [13] | Potency [14] | caspase-3 activation [15] 3.49% | outcome [16] | outcome [17] | outcome [18] | outcome [19]

CC(O)CC(C)O (stereo not given)
inactive: Potency [1] > 92 µM | Potency [2] > 92 µM | Potency [3] > 92 µM | Potency [4] > 92 µM | Potency [5] > 92 µM | Potency [20] > 92 µM | outcome [6] | Potency [8] | Potency [10] | Potency [11] | Potency [12] | Potency [13] | Potency [14] | caspase-3 activation [15] 0.345% | outcome [16] | outcome [17] | outcome [18] | outcome [19]

CC(C)=CCC/C(C)=C/C=O
inactive: Potency [1] > 92 µM | Potency [2] > 92 µM | Potency [3] > 92 µM | Potency [4] > 92 µM | Potency [5] > 92 µM | Potency [20] > 92 µM | outcome [6] | activity change, negative = cytotoxicity [7] -7.95% | Potency [9] | Potency [10] | Potency [11] | Potency [12] | Potency [13] | Potency [14] | caspase-3 activation [15] 0.822% | outcome [16] | outcome [17] | outcome [18] | outcome [19]

Cc1cc(C)cc(O)c1
inactive: Potency [1] > 92 µM | Potency [2] > 92 µM | Potency [3] > 92 µM | Potency [4] > 92 µM | Potency [5] > 92 µM | Potency [20] > 92 µM | outcome [6] | Potency [8] | Potency [9] | Potency [10] | Potency [11] | Potency [12] | Potency [13] | Potency [14] | caspase-3 activation [15] 0.986% | outcome [16] | outcome [17] | outcome [19]

NC(=O)c1ccccc1[N+](=O)[O-]
inactive: Potency [1] > 92 µM | Potency [2] > 92 µM | Potency [3] > 92 µM | Potency [4] > 92 µM | Potency [5] > 92 µM | Potency [20] > 92 µM | outcome [6] | Potency [8] | Potency [9] | Potency [10] | Potency [11] | Potency [12] | Potency [13] | Potency [14] | caspase-3 activation [15] -0.0168% | outcome [16] | outcome [17] | outcome [18] | outcome [19]

Cc1cccc(C)c1O
inactive: Potency [1] > 92 µM | Potency [2] > 92 µM | Potency [3] > 92 µM | Potency [4] > 92 µM | Potency [5] > 92 µM | Potency [20] > 92 µM | outcome [6] | Potency [8] | Potency [9] | Potency [10] | Potency [11] | Potency [12] | Potency [13] | Potency [14] | caspase-3 activation [15] -0.87% | outcome [16] | outcome [17] | outcome [18] | outcome [19]

Nc1cc([N+](=O)[O-])ccc1C(=O)O
inactive: Potency [1] > 92 µM | Potency [2] > 92 µM | Potency [3] > 92 µM | Potency [4] > 92 µM | Potency [5] > 92 µM | Potency [20] > 92 µM | outcome [6] | activity change, negative = cytotoxicity [7] 7.91% | Potency [9] | Potency [10] | Potency [11] | Potency [12] | Potency [13] | Potency [14] | caspase-3 activation [15] -2.73% | outcome [16] | outcome [17] | outcome [18] | outcome [19]

CSCCC=O
inactive: Potency [1] > 92 µM | Potency [2] > 92 µM | Potency [3] > 92 µM | Potency [4] > 92 µM | Potency [5] > 92 µM | outcome [6] | activity change, negative = cytotoxicity [7] -17.9% | Potency [8] | Potency [9] | Potency [10] | Potency [11] | Potency [12] | Potency [13] | Potency [14] | caspase-3 activation [15] -1.33% | outcome [16] | outcome [17] | outcome [18] | outcome [19]

NC(=O)CCCCC(N)=O
inactive: Potency [1] > 92 µM | Potency [2] > 92 µM | Potency [3] > 92 µM | Potency [4] > 92 µM | Potency [5] > 92 µM | Potency [20] > 92 µM | outcome [6] | Potency [8] | Potency [9] | Potency [10] | Potency [11] | Potency [12] | Potency [13] | Potency [14] | caspase-3 activation [15] 2.15% | outcome [16] | outcome [17] | outcome [18] | outcome [19]

C[C@@H]1CC2(OC[C@]3(C)O[C@H]23)O[C@H]2C[C@@]3(C)[C@@H]4CC[C@H]5C(C)(C)C(O[C@@H]6OC[C@@H](O)[C@H](O)[C@H]6O)CC[C@@]56C[C@@]46CC[C@]3(C)[C@@H]12 (stereo not given in full)
inactive: Potency [1] > 92 µM | Potency [2] > 92 µM | Potency [3] > 92 µM | Potency [4] > 92 µM | Potency [5] > 92 µM | Potency [20] > 92 µM | outcome [6] | Potency [8] | Potency [9] | Potency [10] | Potency [11] | Potency [12] | Potency [14] | caspase-3 activation [15] 2.9% | outcome [16] | outcome [17] | outcome [19]
